Measured values published in PubChem BioAssay (NCI).
The panel holds about 83,000 compounds, 20% with a hit somewhere; the sample as a whole holds those more often.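 Plates (96-well) were seeded with cells, treated with compound at one concentration, and incubated for 48 hours before percent growth was determined.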 Active and inactive are the calls of the source. Rule for the calls: active = growth percent below 10; inactive = the rest.

Test system: HL-60(TB) leukemia
Assay: NCI-60 one-dose screen, 48 h (100 = growth as untreated, 0 = no growth, -100 = all killed)
Details: 10 µM unless noted

Row | Compound | growth
1 | Cc1ccc(C(=O)c2ccc(CC(=O)N/N=C/c3ccc(O)cc3O)n2C)cc1 | 4.48% (active)
2 | CCOC(=O)C(Cc1ccccc1)n1c(O)c(/C=N/c2ncc(Cc3ccc(Cl)cc3Cl)s2)sc1=S (stereo not drawn) | -35.2% (active)
3 | CC1(C)NC(=O)c2[nH]c3c(Cl)c(Cl)ccc3c2C1C#N (stereo not drawn) | 65.4% (inactive)
4 | Clc1cccc(CNc2c3ccccc3nc3ccccc23)c1 | 9.02% (active)
5 | CCN(CC)CCCC(C)Nc1c2ccc(Cl)cc2nc2ccc(OC)cc12 (stereo not drawn) | 55.3% (inactive)
6 | CNc1ccc(Br)cc1-c1n[nH]c(=O)[nH]c1=O | 104% (inactive)
7 | Clc1ccc(Oc2ccc(Nc3ncnc4onc(-c5ccccc5)c34)cc2)c(Cl)c1 | 100% (inactive)
8 | COc1ccc(C(O)c2cc3c(N)c(C(=O)Nc4cccc(OC)c4)sc3nc2C)cc1 (stereo not drawn) | -55.9% (active)
9 | CCCCCN(CCCCC)CC(O)c1cc(C)c2ccc3cc(C(C)C)ccc3c2c1 (stereo not drawn) | -29.6% (active)
10 | CC/C=C\C[C@H](O)C/C=C1/C(=O)C=C[C@@H]1C/C=C\CCCC(=O)O | 75.2% (inactive)
11 | COc1ccc2c3c(c(OCCCN(C)C)nc2c1)-c1ccc(Cl)cc1C3=O | 70.7% (inactive)
12 | COc1cc2oc(-c3cccc(C(=O)Nc4ccc(Cl)cc4)c3)cc(=O)c2c(OC)c1OC | -11.1% (active)
13 | O=C1/C(=C\c2ccc(Cl)cc2)CN(C(=S)Nc2ccccc2)C/C1=C\c1ccc(Cl)cc1 | -15.4% (active)
14 | COCCOc1ccc(-c2nc3ccc(-c4nc5ccc(N6CCN(C)CC6)cc5[nH]4)cc3[nH]2)cc1 | 3.73% (active)
15 | COc1cc(C(=O)/C=C/c2cc(-c3cc(OC)c(OC)c(OC)c3)n[nH]2)cc(OC)c1OC | 0.291% (active)
16 | C=C1C(=O)O[C@H]2[C@H]1CC/C(COC(=O)NCc1ccc(Cn3c(=O)sn(-c4ccc(I)cc4)c3=O)cc1)=C\CC[C@@]1(C)O[C@@H]21 | -32% (active)
17 | O=c1[nH]cc(Nc2cc(Cl)c3nonc3c2[N+](=O)[O-])c(=O)[nH]1 | 75.8% (inactive)
18 | O=c1nc2sc3nc4ccccc4cc3cc-2s1 | 99% (inactive)
19 | CC(C)(Sc1cc(C(C)(C)C)c(O)c(C(C)(C)C)c1)Sc1cc(C(C)(C)C)c(OC(=O)CCCC(=O)O)c(C(C)(C)C)c1 | 67.6% (inactive)

Row | Compound | growth
20 | Cc1nc2ccccc2c(/C=C/c2ccc(Cl)cc2)c1C(=O)/C=C/c1ccc(C(F)(F)F)cc1 | -37% (active)
21 | Cn1nc(C(F)(F)F)cc1-c1c[nH]c(OCc2ccc(Cl)cc2)c(-c2ccc(Cl)c(C(F)(F)F)c2)c1=O | -28% (active)
22 | COC(=O)c1c2c(c(C)[n+]([O-])c1C)C(=O)C(NCc1ccc(F)cc1)=CC2=O | -51.5% (active)
23 | O=c1ccn(C2CC(O)C(O)C(CO)O2)c(=O)[nH]1 (stereo not drawn) | 90.4% (inactive)
24 | COc1ccc(SC2c3ccc(C)cc3Oc3nc(N)c(C#N)c(N)c32)cc1 (stereo not drawn) | -53.4% (active)
25 | O=C(O)c1ccccc1C(F)(F)F | 100% (inactive)
26 | CCN(CC)CCN1CC(O)=C(c2nc(-c3ccc(Cl)cc3)cs2)C1=N | -33.7% (active)
27 | CC1(n2nnnc2N2CCCN(c3ncccc3N)CC2)CCC1 | 102% (inactive)
28 | COc1ccc(/C=C/c2n[nH]c3ccc(N4CCOC4=O)cc23)cc1 | -27.5% (active)
29 | COc1cccc(C(=O)Cn2cc(/C=C(\C#N)S(=O)(=O)c3ccccc3)c3ccccc32)c1 | 102% (inactive)
30 | Cc1ccc(C(=O)C2C(=O)C3CCC2C3)cc1 (stereo not drawn) | 98.3% (inactive)
31 | Cc1c(O)cc(-c2cnc(N/N=C/c3ccccc3)s2)c(O)c1C | 19.1% (inactive)
32 | Oc1ccc(CN2CCC(N3CCOCC3)CC2)c2cccnc12 | 34.4% (inactive)
33 | COc1ccc(-c2nc3sc(-c4cc(OC)c(OC)c(OC)c4)nn3c2/C=C2/C(=O)Nc3ccc(F)cc32)cc1 | 35.8% (inactive)
34 | O=c1c2c3c(sc2n2c(-c4cc(-c5ccccc5)no4)nnc2n1Cc1ccccc1)CCCC3 | 72.8% (inactive)
35 | O=C(Nc1ccccc1-c1nc2ccccc2c(=O)[nH]1)c1cc2ccccc2[nH]1 | 65.5% (inactive)
36 | Fc1ccccc1C1c2ccccc2-c2nccn21 (stereo not drawn) | 76.5% (inactive)
37 | O=[N+]([O-])c1ccc(Oc2cccc3c(Oc4ccc([N+](=O)[O-])cc4[N+](=O)[O-])cccc23)c([N+](=O)[O-])c1 | 99.9% (inactive)
38 | C=C1C(=O)O[C@H]2[C@H]1CC/C(COC(=O)c1cc3cc(Cl)ccc3[nH]1)=C\CC[C@@]1(C)O[C@@H]21 | -46% (active)
